From the supplement of paper PMC13380429
Where a name gives a salt, the structure may show the parent alone.

Tested on: Vero E6 infected with SARS-CoV-2
Assay: inhibition of SARS-CoV-2 cytopathic effect; higher = more antiviral protection, active = above 15
Conditions: 48 h

Measured: inhibition of SARS-CoV-2 cytopathic effect

Nc1ncnc2c1ncn2[C@H]1CC[C@@H](CO)O1 [dideoxyadenosine]
inactive: 1 nM 2.15% | 8.33 nM 2.41% | 100 nM 2.1% | 833.33 nM 1.23% | 10000 nM 4.14%

COc1cc(OC)cc(C(=O)NNC(=O)Nc2cccc3ccccc23)c1
inactive: 1 nM 0.29% | 8.33 nM -2.09% | 100 nM -1.74% | 833.33 nM 2.71% | 10000 nM -1.92%

C=CCN1CCc2cc(O)c(O)cc2[C@H](c2ccccc2)C1
inactive: 1 nM 1.44% | 8.33 nM 0.58% | 100 nM 0.35% | 833.33 nM 0.44% | 10000 nM -2.9%

Cn1cnc2c(NCc3ccccc3)nc(NCCO)nc21 [olomoucine]
inactive: 1 nM 1.4% | 8.33 nM 1.88% | 100 nM 1.77% | 833.33 nM -0.46% | 10000 nM -0.63%

O=C1NC(=O)c2c1c1c3ccccc3n3c1c1c2c2ccccc2n1C1CCC3O1
inactive: 1 nM 0.12% | 8.33 nM 2.27% | 100 nM -1.21% | 833.33 nM 4.22% | 10000 nM 8.57%

CC/C(=C(\c1ccc(O)cc1)c1ccc(OCCNC)cc1)c1ccccc1 [Endoxifen HCl]
active: 10000 nM 57%
inactive: 1 nM -1.34% | 8.33 nM 7.36% | 100 nM 10.6% | 833.33 nM -0.77%
